Only some compounds are listed: those with a hit (about 18% of all), similar ones and a draw of the others.
TDP1 cell CPT – DT40-hTDP1 cell growth loss with CPT | chicken DT40 Tdp1-/-;hTDP1 cells + 20 nM CPT, ATP luminescence, 48 h | Potency, µM (highest dose often 46.2 µM), for inactives: at the highest dose activity change, negative = growth inhibition, most hits filed as inhibitors | 420,000 compounds, 12% hits | AID 686979; further: nearly all actives have a fitted effect of over 55% in size
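Chicken DT40 Tdp1-/- cells stably complemented with human TDP1 were seeded at 400 cells/well in medium containing 20 nM camptothecin, exposed to pin-transferred compounds, and grown at 37 °C for at least 48 hr. Viability was read as ATP luminescence.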
DT40 TDP1 no CPT – qHTS for Inhibitors of human tyrosyl-DNA phosphodiesterase 1 (TDP1): qHTS in cells in absence of CPT | Potency, µM (doses to about 46.2 µM), inactives show at the top dose activity change, negative = growth inhibition, most hits filed as inhibitors | 420,000 compounds, 15% hits | DT40 Tdp1-/- hTDP1 cells, no CPT, ATP luminescence, 48 h | AID 686978, 2013; further: nearly all actives have a fitted effect of over 55% in size
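Stably hTDP1-transfected Tdp1-null chicken DT40 cells were treated with library compounds minus camptothecin and grown for at least 48 hr at 37 °C, after which cellular ATP was quantified by luminescence.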
VDR inh – vitamin D3 receptor (human) inhibition; P11473; VDR-SRC2-3 peptide fluorescence polarization, 2 h; Potency, µM, without a hit: max response, negative = inhibition, hits mostly inhibitors; 400,000 compounds, 0.93% hits
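Compounds are added to VDR with labelled SRC2-3 coactivator peptide and held 2 h at room temperature. Inhibition of the VDR–peptide interaction is then read as a change in fluorescence polarization.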
PLK1 PBD inh – inhibitors of human PLK1 polo-box domain binding | P53350 | Plk1 PBD binding of FITC phosphopeptide, fluorescence polarization | Potency, µM, for inactives: max response, negative = inhibition, most hits filed as inhibitors | 360,000 compounds, 2.8% hits | AID 720504; further: series mostly up to about 57 µM; nearly all actives have a fitted effect of over 65% in size
TDP1 inh – blocks human tyrosyl-DNA phosphodiesterase 1 | recombinant TDP1, AlphaScreen DNA substrate cleavage | Q9NUW8 | 350,000 compounds, 0.28% hits | AID 485290 | Potency, µM (highest dose often 130 µM), inactives show at the top dose activity change, negative = inhibition, most hits filed as inhibitors; further: nearly all actives have a fitted effect of over 40% in size
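AlphaScreen read-out: signal falls as enzyme removes the 3' tyrosine-FITC from a 5'-biotinylated DNA oligo (15 nM, 5 min, RT). Enzyme was E. coli-made recombinant Tdp1 at 1 nM, exposed to compound for 15 min beforehand; beads 10 ug/ml, 10 min.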
KAT2A inh – inhibitors of human GCN5L2 histone acetyltransferase; Q92830; GCN5L2 HAT assay, ThioGlo1 CoA-SH fluorescence; Potency, µM (top dose mostly 58.9 µM), for the others: at the highest dose activity change, negative = inhibition, most hits filed as inhibitors; 390,000 compounds, 0.21% hits
Target sequence (Q92830 whole entry, looked up): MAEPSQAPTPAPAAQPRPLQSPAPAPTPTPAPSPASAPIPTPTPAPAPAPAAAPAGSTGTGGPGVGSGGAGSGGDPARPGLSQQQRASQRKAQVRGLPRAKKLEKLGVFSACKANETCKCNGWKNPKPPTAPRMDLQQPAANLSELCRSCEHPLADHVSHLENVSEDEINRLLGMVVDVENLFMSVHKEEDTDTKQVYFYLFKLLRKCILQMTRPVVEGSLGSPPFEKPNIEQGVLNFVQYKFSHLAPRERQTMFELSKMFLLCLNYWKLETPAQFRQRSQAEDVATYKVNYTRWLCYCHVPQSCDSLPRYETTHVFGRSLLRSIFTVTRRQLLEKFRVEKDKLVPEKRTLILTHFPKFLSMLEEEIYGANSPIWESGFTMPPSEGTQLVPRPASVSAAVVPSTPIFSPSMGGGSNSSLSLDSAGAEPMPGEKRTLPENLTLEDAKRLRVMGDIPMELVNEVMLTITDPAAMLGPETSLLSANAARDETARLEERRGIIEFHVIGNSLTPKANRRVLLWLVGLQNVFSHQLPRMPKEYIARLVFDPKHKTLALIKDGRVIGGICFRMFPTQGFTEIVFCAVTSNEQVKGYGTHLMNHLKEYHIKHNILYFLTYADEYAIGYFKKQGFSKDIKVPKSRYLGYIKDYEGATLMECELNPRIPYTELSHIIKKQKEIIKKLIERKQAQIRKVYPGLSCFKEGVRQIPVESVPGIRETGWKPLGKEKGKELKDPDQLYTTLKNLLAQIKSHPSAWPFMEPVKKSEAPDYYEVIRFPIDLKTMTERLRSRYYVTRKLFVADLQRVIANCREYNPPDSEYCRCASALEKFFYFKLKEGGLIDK
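Fluorescence readout, Ex340nm/Em540nm: ThioGlo1 (50uM final) reacts with free CoA thiol released as 20nM GCN5L2 acetylates H3(1-25) peptide (75uM) using acetyl-CoA (70uM). Compound and enzyme sat 15 min beforehand; 20 min room-temperature reaction.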
Active calls of the source: *; ? = inconclusive; . = no result given; [ ] = dose if it differs, or a comment. The call rests on the fitted dose curve; in most records, active means well fitted curve in the direction sought with a large enough effect; inconclusive means small, poorly fitted or top-dose-only effect, or another doubt; inactive means no such curve, though single readings can be large; an effect the other way counts as inactive or inconclusive. On the % scale 0 is the no-effect control and ±100 the full control effect; potency means the concentration at half of the fitted maximal effect.

SMILES	TDP1 cell CPT	DT40 TDP1 no CPT	VDR inh	PLK1 PBD inh	TDP1 inh	KAT2A inh
CCOC(=O)C1CCN(c2nc3c(S(=O)(=O)c4ccc(C)c(C)c4)nnn3c3ccc(Cl)cc23)CC1	?	?	-8.6%	.	1.0%	-9.9%
CCCN(CCC)CCNC(=O)Cn1cnc2sc(C)c(S(=O)(=O)N3CCN(c4ccccc4OC)CC3)c2c1=O	?	14.6µM*	-5.7%	.	5.9%	3.4%
COc1c(Cl)cnn(-c2ccc(C)cc2)c1=O	?	16.4µM*	-18.4%	-4.9%	8.4%	-10.5%
CN1CC=C2C(C#N)=C(N)C(C#N)(C#N)[C@H](c3cccc(Cl)c3)C2C1 (stereo partly drawn)	?	23.1µM*	-24.4%	?	0.0%	-6.3%
COc1cccc(-c2cc(NC(C)=O)c3ncc(-c4ccc(OC)c(OC)c4)n3c2)c1	?	20.6µM*	.	-22.2%	.	.
Cc1cc(C)n2nc(CNC(=O)c3ccccc3Cl)nc2n1	-16.9%	-9.8%	16.1%	.	2.5%	-5.2%
CC(C)CN(C(=O)COC(=O)C1CC1)c1c(N)n(Cc2ccccc2)c(=O)[nH]c1=O	-11.5%	-4.9%	6.6%	-1.7%	.	-2.1%
O=[N+]([O-])c1ccc(C[n+]2cccc3ccccc32)cc1	?	?	-12.9%	4.6%	0.0%	-20.0%
Fc1ccc(-[n+]2nc(Nc3ccccc3)sc2-c2c(Cl)cccc2Cl)cc1	18.4µM*	?	-12.4%	-5.0%	.	-9.2%
CCSc1nnc(NC(=O)CSc2nnc(CNC(=O)c3ccc(OC)c(OC)c3)o2)s1	-15.8%	-8.7%	-6.5%	-4.0%	-0.6%	-5.4%
COc1ccc(-c2nc3cnc(N4CCNCC4)nc3n(-c3ccccc3)c2=O)cc1	20.6µM*	14.6µM*	-3.2%	.	.	-21.0%
CCCCOC(=O)c1ccc(NC(=O)C(=O)NCCN(C)C)cc1	?	20.6µM*	-27.3%	3.2%	.	-0.1%
Cc1ccccc1Cn1c(CN2CCc3ccccc3C2)nc2c1c(=O)n(C)c(=O)n2C	?	20.6µM*	-11.1%	?	7.4%[56.1 µM]	-0.4%
CC(C)c1ccc(OCc2cc(=O)n3c(-c4ccccc4)csc3n2)cc1	?	25.9µM*	-7.6%	.	-3.8%	-18.5%
NC(=O)c1cc[n+](CC(=O)NC(=O)Nc2ccccc2)cc1	4.0%	4.0%	-2.0%	-4.7%	0.6%	0.5%
COc1cc([N+](=O)[O-])c2nc(C=NNC(N)=S)ccc2c1	-3.6%	?	-3.5%	-8.6%	.	.
O=C(O)CCN(CCC(=O)O)c1ccc(/C=C/c2ccnc3ccccc23)cc1	-8.0%	-24.6%	.	.	.	.
CC(C)(C)c1cc(NC(=O)c2cc(F)c(F)c(F)c2F)no1	29.1µM*	?	15.4%	-1.9%	.	3.7%
COc1ccc(-c2nc3cc(C)ccn3c2NCC2CCCO2)cc1OC (stereo not drawn)	-3.5%	-0.1%	2.5%	-6.1%	.	.
O=C(Nc1ccc(Oc2ccccc2)cc1)C1CC1	20.6µM*	18.4µM*	-25.3%	-4.1%	-13.7%	-9.0%
COC(=O)c1cc(OC)c(OC)cc1NC(=O)CCCCCN1C(=O)CCC1=O	?	?	-3.9%	29.9µM*	1.0%	-8.1%
CCOc1ccc(OCC)c(NC(=O)C2CCCN(c3nc(C)cc(C)n3)C2)c1 (stereo not drawn)	23.1µM*	20.6µM*	-0.4%	-4.3%	1.0%	-8.6%
CC(C)CNC(=O)C1(C)CCN1C(=O)c1ccc(C(C)(C)C)cc1 (stereo not drawn)	10.3µM*	8.2µM*	.	-2.5%	.	.
